Data as given in PubChem BioAssay.
The source made the active and inactive calls.

Experiments:
[1] = test system: PRMT1 (protein arginine N-methyltransferase 1); test: PRMT1 binders on small-molecule microarrays, primary screen, biochemical, small-molecule microarray, 635 nm fluorescence (AID 1088); details: small-molecule microarray binding, higher = more signal;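 note: binding of Prmt1 protein to compounds spotted on small-molecule microarray slides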
[2] = yeast growth modulation, basal conditions, primary screen, YJM789 clinical isolate, OD600, 24 h (AID 1089);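 note: growth of clinical yeast isolate S. cerevisiae YJM 789 seeded 1000 cells per well; test concentration not given here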; details: S. cerevisiae YJM789 growth, higher = more signal, called active from +8 up or from −8 down
[3] = fission yeast growth modulation, primary screen, strain 972, OD600, 24 h, no modulator (AID 1090);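 note: basal condition with compound alone and no growth modifier present; test concentration not given here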; details: S. pombe 972 growth, higher = more signal, called active from +8 up or from −8 down
[4] = S. cerevisiae growth modulation with rapamycin, primary screen, strain BY4716, OD600, 96 h (AID 1091); details: higher = more signal, called active from +8 up or from −8 down; note: test concentration not given here
[5] = target: Torsin-1A-interacting protein 2 (Homo sapiens) (UniProt Q8NFQ8); test: LULL1 binders on small-molecule microarray, primary screen, cell lysate, human LULL1 lysate, 635/667 nm fluorescence (AID 1092); details: hLULL1 lysate binding, 635 nm fluorescence, higher = more signal;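 note: probe is lysate of COS7 cells overexpressing human LULL1; score merges per-feature 667 nm fluorescence with signal-to-noise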
Chain of Torsin-1A-interacting protein 2 (Homo sapiens) (Q8NFQ8 whole entry, looked up): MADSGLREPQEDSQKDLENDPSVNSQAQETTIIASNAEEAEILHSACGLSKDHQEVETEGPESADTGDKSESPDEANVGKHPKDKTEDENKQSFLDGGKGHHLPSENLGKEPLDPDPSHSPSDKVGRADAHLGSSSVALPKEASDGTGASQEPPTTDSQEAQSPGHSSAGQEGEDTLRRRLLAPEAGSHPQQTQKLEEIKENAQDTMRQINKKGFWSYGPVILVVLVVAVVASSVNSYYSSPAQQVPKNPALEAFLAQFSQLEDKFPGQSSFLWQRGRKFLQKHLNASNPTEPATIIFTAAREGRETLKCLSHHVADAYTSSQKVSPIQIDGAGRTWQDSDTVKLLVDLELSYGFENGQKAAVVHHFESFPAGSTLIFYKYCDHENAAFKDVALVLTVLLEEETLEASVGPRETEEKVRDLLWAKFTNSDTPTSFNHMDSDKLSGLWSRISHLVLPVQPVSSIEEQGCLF

[6] = E. coli growth modulation, two-sided OD650, primary screen, E. coli filamentation project, strain DRC41, 24 h (AID 1093); details: OD650, 24 h, higher = more signal, called active from +8 up or from −8 down;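 note: MC1000 strain lacking acrAB efflux and sulA so SOS filamentation is blocked; test concentration not given here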
[7] = small-molecule microarray binders of probe aLefty2, primary screen, biochemical, biotinylated probe, 635/667 nm fluorescence (AID 1094); details: higher = more signal;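 note: score merges spot fluorescence near 667 nm with spot signal-to-noise ratio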
[8] = test system: Noggin (protein binding on small-molecule microarray); test: Noggin binders on small-molecule microarray, primary screen, biochemical, 635/667 nm fluorescence (AID 1095); details: 635 nm fluorescence, higher = more signal;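 note: score merges 667 nm feature fluorescence with signal to noise over triplicate slides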
[9] = target: Neurogenic locus notch homolog protein 3 (Homo sapiens) (UniProt Q9UM47); test: NOTCH3 binders on small-molecule microarray, primary screen, biochemical, 635/667 nm fluorescence (AID 1096); details: NOTCH3 binding, 635 nm fluorescence, higher = more signal
Chain of Neurogenic locus notch homolog protein 3 (Homo sapiens) (Q9UM47 whole entry, looked up): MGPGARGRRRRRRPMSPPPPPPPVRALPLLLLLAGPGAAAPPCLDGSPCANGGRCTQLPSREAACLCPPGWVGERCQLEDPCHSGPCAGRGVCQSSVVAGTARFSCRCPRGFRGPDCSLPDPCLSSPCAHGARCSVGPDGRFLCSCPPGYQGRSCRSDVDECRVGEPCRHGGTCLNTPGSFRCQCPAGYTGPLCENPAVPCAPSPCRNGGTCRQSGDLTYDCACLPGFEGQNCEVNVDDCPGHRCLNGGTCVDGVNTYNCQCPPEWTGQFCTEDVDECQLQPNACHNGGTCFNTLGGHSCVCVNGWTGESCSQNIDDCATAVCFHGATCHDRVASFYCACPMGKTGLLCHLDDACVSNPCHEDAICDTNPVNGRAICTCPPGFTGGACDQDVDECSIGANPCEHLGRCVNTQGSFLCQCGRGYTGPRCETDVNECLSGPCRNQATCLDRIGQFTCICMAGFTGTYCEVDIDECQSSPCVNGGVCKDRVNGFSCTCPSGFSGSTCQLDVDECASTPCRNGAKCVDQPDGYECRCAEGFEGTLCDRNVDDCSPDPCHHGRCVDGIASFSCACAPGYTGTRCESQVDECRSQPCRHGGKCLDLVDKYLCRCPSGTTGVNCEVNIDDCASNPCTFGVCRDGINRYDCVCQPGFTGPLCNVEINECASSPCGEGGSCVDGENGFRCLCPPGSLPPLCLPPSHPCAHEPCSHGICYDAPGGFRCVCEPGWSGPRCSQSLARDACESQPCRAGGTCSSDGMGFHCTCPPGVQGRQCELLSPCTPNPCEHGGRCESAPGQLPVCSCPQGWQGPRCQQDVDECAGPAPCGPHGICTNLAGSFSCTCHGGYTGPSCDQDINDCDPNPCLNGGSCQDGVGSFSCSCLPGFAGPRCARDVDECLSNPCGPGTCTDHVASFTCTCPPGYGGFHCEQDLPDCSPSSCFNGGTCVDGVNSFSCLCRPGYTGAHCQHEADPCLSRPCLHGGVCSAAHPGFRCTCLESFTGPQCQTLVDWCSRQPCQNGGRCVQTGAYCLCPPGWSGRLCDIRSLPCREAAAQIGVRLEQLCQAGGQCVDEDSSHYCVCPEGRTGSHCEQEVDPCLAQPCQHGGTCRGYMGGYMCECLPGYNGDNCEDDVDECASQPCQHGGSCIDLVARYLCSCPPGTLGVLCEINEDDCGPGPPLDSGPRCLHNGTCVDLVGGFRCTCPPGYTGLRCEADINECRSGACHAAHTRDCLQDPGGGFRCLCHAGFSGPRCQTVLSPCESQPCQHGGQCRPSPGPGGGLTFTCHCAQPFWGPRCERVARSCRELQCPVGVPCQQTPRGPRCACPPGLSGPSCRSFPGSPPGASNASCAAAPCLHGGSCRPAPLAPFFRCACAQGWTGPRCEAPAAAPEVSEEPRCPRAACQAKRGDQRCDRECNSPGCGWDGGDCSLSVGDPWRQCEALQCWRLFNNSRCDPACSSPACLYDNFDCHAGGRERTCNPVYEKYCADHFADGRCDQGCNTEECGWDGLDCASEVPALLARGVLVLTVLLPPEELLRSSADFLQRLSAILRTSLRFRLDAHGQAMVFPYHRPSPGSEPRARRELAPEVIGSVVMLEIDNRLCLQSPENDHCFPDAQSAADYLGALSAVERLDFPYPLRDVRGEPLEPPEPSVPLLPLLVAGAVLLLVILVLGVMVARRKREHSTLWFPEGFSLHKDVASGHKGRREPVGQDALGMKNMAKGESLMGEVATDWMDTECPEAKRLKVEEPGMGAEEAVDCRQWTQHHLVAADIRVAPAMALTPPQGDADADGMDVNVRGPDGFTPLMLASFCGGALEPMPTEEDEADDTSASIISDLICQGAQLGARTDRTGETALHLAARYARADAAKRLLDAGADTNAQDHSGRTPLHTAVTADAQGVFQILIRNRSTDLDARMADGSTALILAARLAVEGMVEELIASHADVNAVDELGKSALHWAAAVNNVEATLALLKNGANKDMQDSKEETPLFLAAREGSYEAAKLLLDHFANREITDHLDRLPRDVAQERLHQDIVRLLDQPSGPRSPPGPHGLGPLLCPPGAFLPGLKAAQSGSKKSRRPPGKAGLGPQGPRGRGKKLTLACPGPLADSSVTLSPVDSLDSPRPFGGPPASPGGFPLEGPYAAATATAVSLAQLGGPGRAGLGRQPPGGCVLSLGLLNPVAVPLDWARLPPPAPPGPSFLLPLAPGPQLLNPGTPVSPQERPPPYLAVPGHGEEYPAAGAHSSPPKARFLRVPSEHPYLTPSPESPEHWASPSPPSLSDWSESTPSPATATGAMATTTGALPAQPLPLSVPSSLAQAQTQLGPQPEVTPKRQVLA

[10] = small-molecule microarray binders of probe aEGFR, primary screen, biochemical, biotinylated probe, 635/667 nm fluorescence (AID 1097); details: higher = more signal;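 note: probe is a biotinylated anti-EGFR antibody binding compounds printed on slides; score combines fluorescence near 667 nm and signal to noise of each spot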
[11] = test system: Plasmodium falciparum Sir2 (PF13_0152, Sir2A); test: pfSir2 binders on small-molecule microarrays, primary screen, biochemical, small-molecule microarray, 635 nm fluorescence (AID 1098); details: small-molecule microarray binding, fluorescence 635 nm; higher = more signal;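 note: score merges spot fluorescence intensity with its signal-to-noise ratio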
[12] = small-molecule microarray binders of probe aDKK1, primary screen, biochemical, biotinylated probe, 635/667 nm fluorescence (AID 1099); details: higher = more signal;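 note: score merges 667nm spot fluorescence with signal to noise across triplicate slides; reference of the scale not given here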
[13] = small-molecule microarray binders of probe aCHRDL2, primary screen, biochemical, biotinylated probe, 635/667 nm fluorescence (AID 1100); details: higher = more signal
[14] = splicing luciferase reporter signal modulators, primary screen, spliceosome inhibition project, cell-based, HEK293, splice +/- reporter (AID 1101); details: luminescence, 24 h, higher = more signal, called active from +8 up or from −8 down;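 note: HEK293 cells carrying a splicing-competent luciferase reporter gene; test concentration not given here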
[15] = target: Fibroblast growth factor 10 (Homo sapiens) (UniProt O15520); test: FGF10 binders on small-molecule microarrays, primary screen, biochemical, small-molecule microarray, 635 nm fluorescence (AID 1102); details: FGF10 binding, fluorescence 635 nm, higher = more signal
Chain of Fibroblast growth factor 10 (Homo sapiens) (O15520 whole entry, looked up): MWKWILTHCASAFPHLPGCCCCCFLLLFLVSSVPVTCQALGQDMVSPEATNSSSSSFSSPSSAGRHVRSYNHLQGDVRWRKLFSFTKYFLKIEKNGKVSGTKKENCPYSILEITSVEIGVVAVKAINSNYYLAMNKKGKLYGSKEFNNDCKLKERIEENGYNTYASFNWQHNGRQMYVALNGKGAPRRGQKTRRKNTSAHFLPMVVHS

[16] = test system: glycogen synthase kinase-3 (GSK3A per assay name; protocol says GSK3B); test: GSK3 binders on small-molecule microarrays, primary screen, biochemical, small-molecule microarray, 635 nm fluorescence, GSK3A (AID 1103); details: small-molecule microarray binding, fluorescence 635 nm; higher = more signal; note: the record names both GSK3A and GSK3B
[17] = target: Epidermal growth factor receptor (Homo sapiens) (UniProt P00533); test: EGFR binders on small-molecule microarrays, primary screen, biochemical, small-molecule microarray, 635 nm fluorescence (AID 1104); details: EGFR binding, higher = more signal;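 note: score merges 667 nm emission intensity with spot signal to noise over triplicate slides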
Chain of Epidermal growth factor receptor (Homo sapiens) (P00533 whole entry, looked up): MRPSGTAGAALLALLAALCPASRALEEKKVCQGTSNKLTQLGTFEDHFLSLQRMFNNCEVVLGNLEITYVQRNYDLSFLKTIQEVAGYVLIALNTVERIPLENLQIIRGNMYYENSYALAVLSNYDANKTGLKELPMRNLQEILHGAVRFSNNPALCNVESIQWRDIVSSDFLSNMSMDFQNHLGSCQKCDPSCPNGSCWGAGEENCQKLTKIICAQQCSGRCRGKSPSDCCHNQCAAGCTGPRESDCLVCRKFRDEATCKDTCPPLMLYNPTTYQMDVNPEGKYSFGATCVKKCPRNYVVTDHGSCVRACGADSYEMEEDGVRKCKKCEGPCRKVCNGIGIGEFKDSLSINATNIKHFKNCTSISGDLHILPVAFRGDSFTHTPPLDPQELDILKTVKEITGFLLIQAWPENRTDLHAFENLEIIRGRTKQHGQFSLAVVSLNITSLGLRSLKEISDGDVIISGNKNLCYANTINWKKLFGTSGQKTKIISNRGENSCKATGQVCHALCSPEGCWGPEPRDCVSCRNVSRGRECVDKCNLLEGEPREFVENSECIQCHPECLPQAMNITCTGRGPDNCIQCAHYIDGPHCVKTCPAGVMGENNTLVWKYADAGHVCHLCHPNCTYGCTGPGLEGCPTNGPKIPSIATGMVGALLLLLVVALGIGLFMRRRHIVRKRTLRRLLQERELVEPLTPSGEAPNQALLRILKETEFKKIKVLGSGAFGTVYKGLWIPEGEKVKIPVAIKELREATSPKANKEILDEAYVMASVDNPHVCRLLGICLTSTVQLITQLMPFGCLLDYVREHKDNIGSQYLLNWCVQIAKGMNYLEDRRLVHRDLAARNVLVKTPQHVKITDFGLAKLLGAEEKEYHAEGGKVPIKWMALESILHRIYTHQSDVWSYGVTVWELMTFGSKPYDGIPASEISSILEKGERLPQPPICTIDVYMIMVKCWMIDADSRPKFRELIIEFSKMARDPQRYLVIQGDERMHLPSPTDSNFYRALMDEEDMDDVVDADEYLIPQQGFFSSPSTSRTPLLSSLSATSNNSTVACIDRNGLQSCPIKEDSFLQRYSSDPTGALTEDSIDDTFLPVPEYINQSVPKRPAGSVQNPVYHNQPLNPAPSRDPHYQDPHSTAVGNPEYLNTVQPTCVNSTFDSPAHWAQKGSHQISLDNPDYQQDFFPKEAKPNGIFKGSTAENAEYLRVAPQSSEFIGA

[18] = target: Follistatin-related protein 3 (Homo sapiens) (UniProt O95633); test: FSTL3 binders on small-molecule microarrays, primary screen, biochemical, small-molecule microarray, 635 nm fluorescence (AID 1105); details: FSTL3 binding, higher = more signal;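 note: score merges emission near 667 nm and signal to noise per printed spot across three slides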
Chain of Follistatin-related protein 3 (Homo sapiens) (O95633 whole entry, looked up): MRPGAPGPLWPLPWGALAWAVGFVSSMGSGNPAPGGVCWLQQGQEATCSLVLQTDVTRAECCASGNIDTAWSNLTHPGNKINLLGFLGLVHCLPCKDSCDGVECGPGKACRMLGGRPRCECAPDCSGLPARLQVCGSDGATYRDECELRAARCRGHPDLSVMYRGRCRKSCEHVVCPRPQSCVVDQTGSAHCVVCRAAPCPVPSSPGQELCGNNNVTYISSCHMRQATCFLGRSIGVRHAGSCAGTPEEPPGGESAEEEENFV

[19] = target: Dickkopf-related protein 1 (Homo sapiens) (UniProt O94907); test: DKK1 binders on small-molecule microarrays, primary screen, biochemical, small-molecule microarray, 635 nm fluorescence scan (AID 1106); details: DKK1 binding, higher = more signal;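 note: score merges emission near 667 nm with signal to noise over three replicate slides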
Chain of Dickkopf-related protein 1 (Homo sapiens) (O94907 whole entry, looked up): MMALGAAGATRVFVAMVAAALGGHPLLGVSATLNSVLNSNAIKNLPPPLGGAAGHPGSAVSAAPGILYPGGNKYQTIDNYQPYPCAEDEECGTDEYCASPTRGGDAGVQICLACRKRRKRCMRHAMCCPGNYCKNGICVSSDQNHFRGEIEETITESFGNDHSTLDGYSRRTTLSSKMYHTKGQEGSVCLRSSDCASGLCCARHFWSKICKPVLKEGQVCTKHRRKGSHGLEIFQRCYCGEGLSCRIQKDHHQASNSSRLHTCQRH

[20] = test system: Inhibin beta A chain (activin A); test: INHBA (activin A) binders on microarrays, primary screen, biochemical, small-molecule microarray, 635 nm fluorescence scan (AID 1107); details: small-molecule microarray binding, higher = more signal;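 note: mouse activin A protein probed at 4.33 µg/mL on printed slides; score merges bound-protein fluorescence near 667 nm with spot signal-to-noise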

CS(=O)(=O)CCOC(=O)C1=CC(CCCO)=CC(c2ccc(CN3CCCC3)cc2)N(Cc2sc3ccccc3c2Cl)C=C1C(=O)OCCS(C)(=O)=O (stereo not given)
composite z-score [1]: 1.54
z-score [2]: -0.381 (inactive)
z-score [3]: -5.83 (inactive)
z-score [4]: -1.41 (inactive)
composite z-score [5]: 2.06
z-score [6]: -0.853 (inactive)
composite z-score [7]: 0.27
composite z-score [8]: 0.563
composite z-score [9]: 1.04
composite z-score [10]: 0.447
composite z-score [11]: 1.37
composite z-score [12]: 0.518
composite z-score [13]: -0.0725
z-score [14]: 0.576 (inactive)
composite z-score [15]: 1.34
composite z-score [16]: 1.33
composite z-score [17]: 0.558
composite z-score [18]: 1
composite z-score [19]: 0.858
composite z-score [20]: 1.34

C=CCNC(=O)[C@@H]1[C@H]2C(=O)O[C@H](c3ccccc3)[C@H](c3ccccc3)N2[C@H](c2ccccc2OCCO)[C@@]12C(=O)Nc1ccc(C#CCCO)cc12
composite z-score [1]: 1.55
z-score [2]: 1.31 (inactive)
z-score [3]: -1.46 (inactive)
z-score [4]: 3.43 (inactive)
composite z-score [5]: 2.3
z-score [6]: -0.372 (inactive)
composite z-score [7]: -0.106
composite z-score [8]: 1.23
composite z-score [9]: 0.686
composite z-score [10]: -0.165
composite z-score [11]: 0.124
composite z-score [12]: -0.332
composite z-score [13]: 0.178
z-score [14]: -1.06 (inactive)
composite z-score [15]: 0.95
composite z-score [16]: 0.773
composite z-score [17]: 0.954
composite z-score [18]: 1.04
composite z-score [19]: 1.49
composite z-score [20]: 0.65

C=CC[C@H](OC(=O)Nc1ccc(SC)cc1)c1ccc(O)c2ccccc12
composite z-score [1]: 1.54
z-score [2]: -23.9 (active)
z-score [3]: -19.8 (active)
z-score [4]: -1.38 (inactive)
composite z-score [5]: 2.8
z-score [6]: 1.42 (inactive)
composite z-score [7]: -0.112
composite z-score [8]: 1.1
composite z-score [9]: 1.1
composite z-score [10]: -0.128
composite z-score [11]: 0.731
composite z-score [12]: -0.0313
composite z-score [13]: 0.296
z-score [14]: -2.98 (inactive)
composite z-score [15]: 0.972
composite z-score [16]: 1.29
composite z-score [17]: 0.961
composite z-score [18]: 1.08
composite z-score [19]: 0.778
composite z-score [20]: 0.932

COC(=O)C1=CC(CCCO)=CC(c2cccs2)N(Cc2cccc(OC(F)(F)F)c2)C=C1C(=O)OC (stereo not given)
composite z-score [1]: 1.57
z-score [2]: -1.07 (inactive)
z-score [3]: -1.2 (inactive)
z-score [4]: -1.45 (inactive)
composite z-score [5]: 3.28
z-score [6]: 0.313 (inactive)
composite z-score [7]: 0.0922
composite z-score [8]: 0.143
composite z-score [9]: 1.04
composite z-score [10]: 0.679
composite z-score [11]: 0.0898
composite z-score [12]: 0.524
composite z-score [13]: 0.574
z-score [14]: 0.955 (inactive)
composite z-score [15]: 0.67
composite z-score [16]: 1.09
composite z-score [17]: 0.179
composite z-score [18]: 0.989
composite z-score [19]: -0.149
composite z-score [20]: 1.09

CC1CC/C=C\[C@H]2OC34C=CCN(C(C)C)C(=O)[C@H]3N(CCO)C(=O)[C@@H]4C2C(=O)O1 (stereo not given in full)
composite z-score [1]: -0.138
z-score [2]: 0.114 (inactive)
z-score [3]: -0.486 (inactive)
z-score [4]: 0.323 (inactive)
composite z-score [5]: -0.021
z-score [6]: 1.48 (inactive)
composite z-score [7]: -0.159
composite z-score [8]: -1.87
composite z-score [9]: -0.355
composite z-score [10]: -0.281
composite z-score [11]: 0.501
composite z-score [12]: -0.163
composite z-score [13]: 0.701
z-score [14]: 0.459 (inactive)
composite z-score [15]: -0.309
composite z-score [16]: -0.979
composite z-score [17]: -1.29
composite z-score [18]: -1.28
composite z-score [19]: -1.28
composite z-score [20]: -0.372
